Where “and” joins values, the source holds several entries; their conditions need not be identical. Equal entries are not always repeated.
Assays:
[1] = qHTS profiling for inhibitors of Plasmodium falciparum (3D7) proliferation (AID 743322);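 also: infected erythrocytes exposed to compound for 72 h before lysis; 100% = DMSO vehicle wells and 0% = 0.29 µM artemisinin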; settings: P. falciparum 3D7 proliferation; at 28.7 µM (top of the series)
How it was run: (§1)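 Parasite DNA was quantified by SYBR Green I fluorescence (ex 485, em 535 nm) after overnight lysis in saponin/Triton buffer at room temperature. Cultures at 0.3% parasitemia and 2.5% hematocrit were first exposed to compound for 72 h at 37 C; signals were normalised to artemisinin (0.29 uM) and vehicle wells.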

[2] = qHTS profiling for inhibitors of Plasmodium falciparum (DD2) proliferation (AID 743323); settings: lower = more inhibition; at 28.7 µM (top of the series)
How it was run: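 P. falciparum Dd2-infected erythrocytes (0.3% parasitemia, 2.5% hematocrit) exposed 72 h at 37 C, 5% CO2. Lysis with SYBR Green, overnight at room temperature, fluorescence 485/535 nm; normalized to 0.29 uM artemisinin and DMSO.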

[3] = qHTS profiling for inhibitors of Plasmodium falciparum (HB3) proliferation (AID 743324); settings: Plasmodium falciparum HB3 blood-stage proliferation; at 28.7 µM (top of the series);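 also: 100% = DMSO vehicle wells and 0% = artemisinin-treated control wells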
How it was run: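 SYBR Green fluorescence (485 ex/535 em) of lysed cultures, incubated overnight at room temperature in the dark, quantifies parasite DNA. Infected erythrocytes at 0.3% parasitemia and 2.5% hematocrit were exposed 72 h; values normalized to DMSO and 0.29 uM artemisinin controls.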

[4] = qHTS profiling of the MIPE4 collection as inhibitors of Plasmodium falciparum (3D7) proliferation (AID 743344);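 also: scaled between DMSO vehicle wells and 0.29 µM artemisinin as full inhibition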; settings: P. falciparum 3D7 in erythrocytes, SYBR Green DNA fluorescence, 72 h; at 28.5 µM (top of the series) unless noted
How it was run: as §1

[5] = qHTS profiling of the MIPE4 collection as inhibitors of Plasmodium falciparum (DD2) proliferation (AID 743345); settings: P. falciparum Dd2 in erythrocytes, SYBR Green DNA, 72 h; at 28.5 µM (top of the series) unless noted
How it was run: as §1

[6] = qHTS profiling of the MIPE4 collection as inhibitors of Plasmodium falciparum (DD2) proliferation (Rep 2) (AID 743346); settings: P. falciparum Dd2 in erythrocytes, SYBR Green DNA, 72 h; at 28.5 µM (top of the series) unless noted
How it was run: as §1

[7] = qHTS profiling of the MIPE4 collection as inhibitors of Plasmodium falciparum (HB3) proliferation (AID 743347);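 also: plate controls were DMSO vehicle wells for no effect and artemisinin wells for full effect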; settings: P. falciparum HB3 in erythrocytes, SYBR Green DNA, 72 h; at 28.5 µM (top of the series) unless noted
How it was run: as §1

[8] = High-throughput drug toxicity screening in the BPDCN cell line Gen2.2 (AID 1224824); settings: Gen2.2 BPDCN cells; at 45.8 µM (top of the series) unless noted;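 also: cells exposed to compounds for 48 h before reading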
How it was run: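 Gen2.2, 500 cells/well, phenol red-free RPMI/10% FBS/Pen-Strep; 48 h cpd, 37 °C/5% CO2; CTG lum, 15 min RT. Norm: DMSO = 100%, bortezomib 9.2 uM final = 0%.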

[9] = High-throughput drug toxicity screening in the BPDCN cell line Cal-1 (AID 1224825); settings: Cal-1 BPDCN cell viability, qHTS; at 45.8 µM (top of the series) unless noted
How it was run: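 CellTiter-Glo luminescence after 48 h compound exposure; percent activity scaled with DMSO as 100% and bortezomib (9.2 uM final) as 0%. Cal-1 cells seeded at 500/well in RPMI, 10% FBS, no phenol red.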

Row | SMILES | remaining parasite growth % (stronger effect = lower value) [1] | activity, percent of control [2] | remaining proliferation (% of control), lower = more inhibition [3] | parasite growth, % of DMSO control [4] [%] | parasite growth remaining, % of DMSO control (lower = more inhibition) [5] [%] | parasite growth, % of control (lower = inhibition) [6] [%] | growth, % of control [7] [%] | cell viability, % of control (lower = more cytotoxic) [8] [%] | viability (% of control) [9] [%]
1 | CC(C)C[C@H](NC(=O)CNC(=O)c1cc(Cl)ccc1Cl)B(O)O | -0.752% | -0.333% | -0.908% | 5.16 | 7.7 | 7.79 | 3.75 | 2.43 | 4.79
2 | c1nc2nc(Nc3ccc(N4CCOCC4)cc3)nc(NC3CCCCC3)c2[nH]1 | 4.62% | 13.5% | -0.173% | 12.6 | 31.3 | 10.2 | 4.57 | 9.78 | 8.54
3 | COc1cccc2nc(-c3cccs3)nc(NN3C(=O)C=C(C)C3=O)c12 | 92.8% | 81.6% | 87.8% | 27.1 | 90.8 | 18.1 | 6.3 | 4.3 | 3.16
4 | COC(=O)[C@]12CCC(C)(C)C[C@@H]1[C@@H]1C(=O)C=C3[C@@]4(C)C=C(C#N)C(=O)C(C)(C)[C@@H]4CC[C@@]3(C)[C@]1(C)CC2 | 0.25% | 0.779% | 2.29% | 13.9 | 7.23 | 25.5 | 11.3 | 3.73 | 2.87
5 | O=C(Nc1cc(C(F)(F)F)cc(C(F)(F)F)c1)c1cc(Cl)ccc1O | -1.15% | 0.0029% | -0.617% | 5.26 | 6.62 | 14.1 | 5.57 | 7.43 | 2.38
6 | COc1cc2ncnc(Nc3ccc(F)c(Cl)c3)c2cc1NC(=O)C=CCN1CCCCC1 | -0.218% | 0.401% | 0.28% | 9.04 | 8.26 | 11 | 6.53 | 10 | 3.6
7 | CC(C)=CCCC(C)=CCCC(C)=CCSc1ccccc1C(=O)O | 101% | 118% | 92% | 22.6 | 25.3 | 33.1 | 15.5 | 9.26 | 19
8 | CC(=O)OCC(=O)[C@@]1(O)[C@H](C)C[C@H]2[C@@H]3C=C(C)C4=Cc5c(cnn5-c5ccccc5)C[C@]4(C)[C@@H]3[C@@H](O)C[C@@]21C | -0.774% | -0.0557% | -1.72% | 6.78 | 6.63 | 21.4 | 10.8 | 102 | 45.8
9 | CN(c1ncccc1CNc1nc(Nc2ccc3c(c2)CC(=O)N3)ncc1C(F)(F)F)S(C)(=O)=O | 12.7% | 9.35% | 5.89% | 12.5 | 14.1 | 30.9 | 10.4 | 12.1 | 4.76
10 | CC(=O)c1c(C)c2cnc(Nc3ccc(N4CCNCC4)cn3)nc2n(C2CCCC2)c1=O | 0.348% | 4.74% | 0.446% | 5.54 | 6.84 | 9.82 | 2.45 | 8.1 | 3.89
11 | Cc1cn(-c2cc(NC(=O)c3ccc(C)c(Nc4nccc(-c5cccnc5)n4)c3)cc(C(F)(F)F)c2)cn1 | 3.06% | 12.7% | 2.94% | 6.31 | 8.07 | 27.3 | 7.2 | 231 | 101
12 | Cn1c2cc(S(C)=O)sc2c2cnn(Cc3cccc(N)c3)c(=O)c21 (configuration not stated) | 83.6% and 85.6% | 95% and 94.7% | 53.2% and 65.3% | 190 | 102 | 77 | 367 | 123 | 100
13 | CC(C)(C)c1cnc(CSc2cnc(NC(=O)C3CCNCC3)s2)o1 | 9.96% | 6.95% | 7.19% | 11.9 | 13 | 24.1 | 12.8 | 1.75 | 1.24
14 | CCCCc1nc2cc(C=CC(=O)NO)ccc2n1CCN(CC)CC | -0.311% | -0.413% | -0.411% | 4.71 | 7.36 | 7.61 | 4.84 | 53.2 | 7.58
15 | CCC[C@H](NC(=O)C(C#N)=Cc1cccc(Br)n1)c1ccccc1 | 26.8% | 23.2% | 14.8% | 11.6 | 6.9 | 17.5 | 4.55 | 15.9 | 4.33
16 | O=C(NCCS(=O)(=O)c1ccc(C(F)(F)F)cn1)c1ccc(Cl)cc1 | 98.8% | 98.7% | 99.7% | 127 | 103 | 82.3 | 84.8 | 146 | 123
17 | C=CC(=O)Nc1cc2c(Nc3ccc(F)c(Cl)c3)ncnc2cc1OCCCN1CCOCC1 | -0.797% | 10.5% | 1.71% | 31.1 | 16 | 29.7 | 3.29 | 5.62 | 11.2
18 | CC1=C(CO)C(=O)O[C@@H]([C@@H](C)[C@H]2CC[C@H]3[C@@H]4C[C@H]5O[C@]56[C@@H](O)C=CC(=O)[C@]6(C)[C@@H]4CC[C@]23C)C1 | -1.7% | -0.497% | -0.146% | 6.08 | 7.1 | 7.54 | 3.14 | 3.38 | 1.9

Source: PubChem BioAssay (NCATS)
